Bioassay records (PubChem BioAssay)
Compounds with a hit are over-represented: about 2.8% of the library has one in this group of screens.
DAGLB inhibitor – DAGLB lipase inhibitors, primary screen, biochemical, fluorescence, HTS; Diacylglycerol lipase-beta (Homo sapiens), Q8NCG7; 340,000 tested, 0.059% active; AID 504411, 2011; HEK293T DAGLB membrane lysate, EnzChek fluorogenic substrate; inhibition, % at 5.17 µM; in the data active means inhibition above about 34%;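 further: 0% = enzyme with vehicle and 100% = wells lacking enzyme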
PAFAH1B3 inh – PAFAH1B3 enzyme inhibitors, primary screen, biochemical, fluorescence polarization, human; Platelet-activating factor acetylhydrolase IB subunit alpha1 (Homo sapiens), Q15102; recombinant PAFAH1B3, FP-rhodamine probe; inhibition, % at 3.39 µM; 340,000 tested, 0.28% active; AID 492972, 2010;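 active means inhibition above the screen-wide average of all tested compounds plus 3 SD, cut at about 25% in these data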;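 further: 0% = enzyme with DMSO only and 100% = wells lacking PAFAH1B3 protein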
PAFAH1B2 inh – PAFAH1B2 enzyme inhibitors, primary screen, biochemical, fluorescence polarization, human; Platelet-activating factor acetylhydrolase IB subunit alpha2 (Homo sapiens), P68402; recombinant PAFAH1B2, FP-rhodamine activity probe; inhibition, % at 3.39 µM; 340,000 tested, 1.2% active; AID 492953, 2010;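 active means inhibition above the mean of all tested compounds plus 3 SD, cut at about 24% in these data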;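 further: 0% = enzyme with DMSO and 100% = wells lacking PAFAH1B2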
pPAFAH inh – pPAFAH enzyme inhibitors, primary screen, biochemical, fluorescence polarization, human | recombinant pPAFAH, FP-rhodamine probe fluorescence polarization | inhibition, % at 3.39 µM | 330,000 tested, 1.5% active | AID 463082, 2010;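 active means inhibition above the mean inhibition across the screen plus 3 SD, cut at about 25% in these data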;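 further: inhibitors block binding of the rhodamine activity-based probe so polarization drops; 0% = enzyme with DMSO and 100% = wells lacking pPAFAH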
HTRA1 inh – HTRA1 serine protease inhibitors, primary screen, biochemical, fluorescence polarization, HTS. Q92743. recombinant HTRA1, FP-rhodamine activity-based probe. inhibition, % at 5.96 µM. 340,000 tested, 0.5% active; in the data active means inhibition above about 36%;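 further: 0% = enzyme with DMSO and 100% = wells lacking enzyme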
Target sequence (Q92743 whole entry, looked up): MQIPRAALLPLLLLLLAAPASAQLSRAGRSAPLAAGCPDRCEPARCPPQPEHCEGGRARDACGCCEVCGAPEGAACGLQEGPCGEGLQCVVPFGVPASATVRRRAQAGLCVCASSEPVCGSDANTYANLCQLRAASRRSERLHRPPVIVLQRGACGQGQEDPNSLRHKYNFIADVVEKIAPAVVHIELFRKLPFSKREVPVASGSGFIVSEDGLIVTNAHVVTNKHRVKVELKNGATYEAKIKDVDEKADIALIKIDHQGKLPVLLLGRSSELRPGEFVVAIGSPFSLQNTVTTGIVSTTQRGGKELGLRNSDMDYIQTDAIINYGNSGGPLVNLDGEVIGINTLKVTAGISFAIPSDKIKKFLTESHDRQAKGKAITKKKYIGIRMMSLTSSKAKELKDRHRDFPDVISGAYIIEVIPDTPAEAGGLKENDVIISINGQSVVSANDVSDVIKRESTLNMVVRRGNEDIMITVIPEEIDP
PAFAH2 FP inh – PAFAH2 enzyme inhibitors, primary screen, biochemical, fluorescence polarization, human | 340,000 tested, 0.99% active | AID 492956, 2010 | inhibition, % at 3.39 µM | recombinant PAFAH2, FP-rhodamine activity probe;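 active means inhibition above the mean over all tested compounds plus 3 SD, cut at about 30% in these data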;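 further: inhibitors block probe labeling of enzyme so polarization drops; 0% = enzyme with DMSO and 100% = wells lacking PAFAH2 protein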
PAFAH2 confirm – PAFAH2 enzyme inhibitors, confirmation, biochemical, fluorescence polarization, human | shares compounds with PAFAH2 FP inh | recombinant PAFAH2, FP-rhodamine activity probe | inhibition, % at 3.39 µM | 2,300 tested, 65% active;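 active means mean inhibition over three repeats above a set limit taken from the earlier primary screen, cut at about 30% in these data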;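 further: inhibitor blocks binding of rhodamine activity probe so polarization falls; 0% = enzyme with DMSO and 100% = wells lacking PAFAH2 protein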
* = called active by the depositor; · = not tested or not shown.

SMILES	DAGLB inhibitor	PAFAH1B3 inh	PAFAH1B2 inh	pPAFAH inh	HTRA1 inh	PAFAH2 FP inh	PAFAH2 confirm
COc1cc(/C=C/C(=O)OCC(=O)NCC2CCCO2)ccc1OCC#N (stereo not given)	-2	2	4	4	-1	43*	30*
O=C1CC(c2ccccc2Oc2cccc(Cl)c2)C(n2cncn2)C(=O)C1C1NCCc2ccccc21 (stereo not given)	3	3	5	19	-16	7	·
O=C(COC(=O)/C=C/c1cccc(C(F)(F)F)c1)NC1CCCCCC1	1	3	1	-4	3	31*	43*
COc1c(OC2OC(C(=O)O)C(O)C(O)C2O)cc(O)c2c(=O)cc(-c3ccccc3)oc12 (stereo not given)	0	7	2	0	1	4	·
Cc1ccc(C(=O)NN2C(=O)/C(=C/c3cn(C)c4ccccc34)SC2=S)cc1	-6	-23	-16	-3	-3	-19	·
Cc1ccc(S(=O)(=O)Nc2cc3c(cc2C#N)OCO3)cc1C(N)=O	1	0	3	3	4	0	·
Cc1cc(C)n2nc(C(=O)N/N=C/c3ccco3)nc2n1	-1	2	0	11	9	8	·
Cc1ccnc(Nc2nc(-c3ccc(O)cc3)cs2)c1	-1	2	6	9	16	4	·
Cc1nc2ccc(NC(=O)c3ccccc3)cc2c(=O)n1Cc1ccc(F)cc1	2	·	·	·	-70	·	·
COc1cc(OC)c(NS(=O)(=O)c2cccc(C(=O)OCC(=O)NCC3CCCO3)c2)cc1Cl (stereo not given)	-1	-2	3	18	-4	39*	31*
COCCNC(=O)c1ccccc1NC(=O)CCSc1ccccc1	1	3	7	4	-4	-4	·
COc1cc(/C=C/C(=O)OCC(=O)NCc2ccco2)ccc1OCC#N	-6	14	2	5	-1	44*	37*
CC1CCCC(NC(=O)CN2C(=O)c3cccnc3Oc3ccc(Cl)cc32)C1C (stereo not given)	-2	-1	3	1	-6	9	·
Cc1noc(C)c1CCC(=O)N1CCCC(N2CCN(c3ccc(F)cc3)CC2)C1 (stereo not given)	0	-2	5	4	2	2	·
O=C(COC(=O)/C=C/c1ccco1)Nc1cc(S(=O)(=O)N2CCOCC2)ccc1Cl	-3	-2	2	6	12	42*	37*
O=C(COC(=O)C1CCCCC1)Nc1cccc(Br)c1	-5	4	-2	7	-8	77*	71*
CCC1CCC/C1=N\NC(=O)c1ccccc1Cl (stereo not given)	·	·	·	3	·	·	·
COC(=O)c1ccc(CNC(=O)COC(=O)c2ccccc2-c2ccccc2)cc1	-2	8	5	7	-15	0	·
Cc1ccc(C(=O)OCC(=O)Nc2ccccc2C(F)(F)F)cc1S(=O)(=O)N1CCCCC1	-4	9	6	·	-12	14	·
CCOc1ncccc1C(=O)OCC(=O)Nc1cc(S(=O)(=O)N2CCOCC2)ccc1Cl	2	2	-3	14	5	44*	39*
COc1ccc(C(=O)n2nc(C)c(Br)c2C)cc1	-21	4	4	5	5	31*	9
Cc1ccc(N2C(=O)[C@@H]3[C@H](C2=O)[C@H]2C=CC=NN2[C@@H]3C(=O)Nc2ccc(Cl)cc2)cc1	0	-10	-1	21	-16	-1	·
O=C(O)c1cccc(O)c1O	2	4	-2	1	4	2	·
CN(C)c1ccc(C(=O)OCC(=O)N2CCCCCC2)cc1	-1	-5	-1	-1	-2	57*	55*
COc1cc(OC)cc(C(=O)OCC(=O)NC2CCCCCC2)c1	-2	14	6	21	1	61*	59*
SMILES	DAGLB inhibitor	PAFAH1B3 inh	PAFAH1B2 inh	pPAFAH inh	HTRA1 inh	PAFAH2 FP inh	PAFAH2 confirm
O=C(ON=C1CCN(S(=O)(=O)c2ccccc2)CC1)c1ccc(F)cc1	2	5	9	7	4	87*	84*
O=Cc1cc(N=Nc2cccc(C(=O)O)c2)ccc1O	5	4	4	5	11	-6	·
COC(=O)c1noc(C)c1-c1ccnn1C(=O)c1ccc(C)cc1	4	6	-3	-3	7	54*	33*
O=C(Oc1c(Cl)cc(Cl)c2cccnc12)N1CCOCC1	-3	-5	6	-1	6	-5	·
COc1ccc(-c2coc3cc(OC(C)=O)ccc3c2=S)cc1	0	10	6	·	2	-4	·
COc1ccc(C(Sc2ccccc2)c2ccccc2)cc1OC (stereo not given)	-9	10	3	9	-9	7	·
Cc1cccc(CNC(=O)c2ccc3nc(Cc4ccccc4F)oc3c2)n1	-1	2	-3	-2	-2	1	·
COc1ccc(NC(=O)COC(=O)CC2CCCC2)cc1	-4	4	3	20	3	58*	47*
CSc1ccccc1NC(=O)COC(=O)c1ccc(O)cc1	-2	9	2	16	-3	54*	38*
CC1CN(c2ccc(Cl)cc2)c2nc3c(c(=O)[nH]c(=O)n3C)n2C1 (stereo not given)	2	8	-2	·	4	1	·
Clc1ccccc1Cc1noc(CN2CCN(Cc3ccccn3)CC2)n1	-3	7	11	8	7	33*	9
Cc1ccc(/C=C/C(=O)OCC(=O)NC(C)c2ccccc2)o1 (stereo not given)	-1	6	4	5	-1	54*	38*
Cc1cc(C(=O)OCC(=O)Nc2cccc(S(=O)(=O)N(C)C)c2)c(C)o1	1	-4	1	1	-4	45*	34*
COc1ccc(CNC(=O)COC(=O)c2ccc(OCc3c(C)noc3C)cc2)cc1OC	0	-1	4	3	-4	0	·
O=C(COC(=O)c1ccc(O)cc1)Nc1cc(S(=O)(=O)N2CCOCC2)ccc1Cl	-3	-2	3	5	0	65*	54*
O=C(CC1(CC(=O)N2CCOCC2)CCCC1)Nc1ccccc1	1	12	-6	-2	1	4	·
Cc1cccc(NC(=O)c2ccc3nccnc3c2)c1C	-1	1	-1	6	-5	3	·
COc1ccc([C@@H]2CC=C(C(=O)O)[C@H](c3ccccc3)N2S(=O)(=O)c2ccc(C)cc2)cc1OC	4	7	5	-1	-2	0	·
COc1ccc(S(=O)(=O)C(C#N)c2nc3ccccc3nc2N2CCCC(C)C2)cc1 (stereo not given)	6	7	7	1	3	31*	21
